Results on 43 compounds are retold here after PubChem BioAssay AID1259417 (TB Discovery Research, Infectious Disease Research Institute, 2018).

Among all 1,100 compounds or so, about 760 (69%) were called active. No rule for the calls is given here. The set was probably picked from earlier hits. Some of the results follow.

A short description of the assay: M. tuberculosis growth inhibition, HTS (AID 1259417).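 Also: bacteria grown with compound for 5 days at 37 °C.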 To be noted: stronger effect = higher value, concentration not given here.
[1] abbreviates: M. tuberculosis DsRed fluorescence growth inhibition.
Setting [2] is: M. tuberculosis growth inhibition.

As for `CC1CCN(CCNC(=S)Nc2ccc(F)cc2)CC1`, the inhibition (in general, the drop in the measured response relative to a control, in per cent) by setting is: under setting [1], 0.916% (inactive); under setting [2], -24%.
`CCC(C)c1ccc(OCCn2ccnc2)cc1` (stereo unspecified): the inhibition runs as follows: under setting [1], 99.2% (active); under setting [2], 99.6%.
In the case of `Cc1cn2c3c(=O)[nH]c(=O)n(C)c3nc2n1CCCNc1ccccc1`, the inhibition under setting [1] is 34.8% (active) and the inhibition under setting [2] was 31.6%.
`NNC(=O)c1ccc(-c2ccccc2Cl)o1`: the inhibition is -6.57% (inactive) under setting [1] and 6.08% under setting [2].
`COc1cccc(OCCNC(=O)c2cc([N+](=O)[O-])cc([N+](=O)[O-])c2)c1`: the inhibition was 98.1% (active) under setting [1] and 95.3% under setting [2].
`COC(=O)COc1ccc2cc(-c3ccc(OC)c(OC)c3)c(=O)oc2c1`: the inhibition reads like this: under setting [1], 26.7% (active); under setting [2], 45%.
As to `O=C(CSc1nnc(Cc2ccccc2)o1)NCCc1ccccc1`, the inhibition is, setting by setting: under setting [1], 63.5% (active); under setting [2], 42%.
With `O=[N+]([O-])c1ccc(NCCNc2nc3ccccc3nc2N2CCOCC2)cc1`, the inhibition runs as follows: under setting [1], 8.52% (inactive); under setting [2], -3.69%.
Consider `CSc1nc2ccc(NC(=O)C3CC(=O)N(Cc4ccccc4)C3)cc2s1` (stereo unspecified), for which the inhibition under setting [1] is 10.7% (inactive) and the inhibition under setting [2] was 22.1%.
`CN(C)c1ccc(CNC23CC4CC(CC(C4)C2)C3)cc1`: the inhibition reads like this: under setting [1], 98.9% (active); under setting [2], 95.5%.
`O=C(CC12CC3CC(CC(C3)C1)C2)Nc1ccc(N2CCOCC2)c(Cl)c1`: the inhibition under setting [1] is 33.8% (active) and the inhibition under setting [2] came to -14.8%.
In the case of `COc1ccc(N2CCN(Cc3nc(N)nc(Nc4ccc(C)c(Cl)c4)n3)CC2)cc1`, the inhibition under setting [1] is 27.3% (active) and the inhibition under setting [2] came to 55.4%.
Regarding `Cc1c(Cl)ccc(OCCCN2CCCC(C)C2)c1C` (stereo unspecified), the inhibition is 99.2% (active) under setting [1] and 92.6% under setting [2].
Take `Cc1ccc(C)c(C(=O)Nc2nnc(-c3cc(C)ccc3C)o2)c1`: the inhibition is 87.9% (active) under setting [1] and 74.7% under setting [2].
With `NC(=O)c1c(NC(=O)c2cccc(F)c2)sc2c1CCC2`, the inhibition was -2.04% (inactive) under setting [1] and -14.1% under setting [2].
For the compound `Cc1ccc2nc(NCc3ccccc3)[nH]c2c1`, the inhibition reads like this: under setting [1], 43% (active); under setting [2], 23.1%.
The matching figures for `FC(F)(F)c1cccc(-n2cc(-c3ccccc3)c3c(NCc4cccnc4)ncnc32)c1`: 4.11% (inactive) and -14%.
With `Cc1cnc(NC(=O)CSc2ccc(Cl)cc2)s1`, the inhibition was -1.45% (inactive) under setting [1] and -17.5% under setting [2].
For `Cc1ccc(-c2csc(Nc3ccc(S(N)(=O)=O)cc3)n2)cc1`, the inhibition reads like this: under setting [1], 33.4% (active); under setting [2], 44.5%.
As to `C1=CC2CC1CC2CN1CCC(N(CCc2ccccc2)Cc2ccccc2)CC1` (stereo unspecified), the inhibition was 99.4% (active) under setting [1] and 96.9% under setting [2].
For `Cc1cc(OC(=O)C2CC2)c2c3c(c(=O)oc2c1)CCCC3`, the inhibition is 22% (inactive) under setting [1] and 21.7% under setting [2].
Consider `c1ccc(-c2nc(NCCCn3ccnc3)c3oc4ccccc4c3n2)cc1`, for which the inhibition is, setting by setting: under setting [1], 98.9% (active); under setting [2], 99.5%.
Take `CSc1nsc(SCC(=O)Nc2ccc(OC(C)=O)cc2)n1`: the inhibition reads like this: under setting [1], 8.33% (inactive); under setting [2], 24.6%.
The like results for `CCCOc1ccc(Nc2cc(C)nc3ccc(Cl)cc23)cc1` were, in that order, 101% (active) and 101%.
Regarding `CCC(C)NC(=O)c1ccc(NC(=O)C2(c3ccccc3)CCCC2)cc1` (stereo unspecified), the inhibition runs as follows: under setting [1], 31.9% (active); under setting [2], 42.8%.
For the compound `O=C(NCCC12CC3CC(CC(C3)C1)C2)c1ccc(Br)cc1`, the inhibition was 98.8% (active) under setting [1] and 94.1% under setting [2].
The matching figures for `Cc1ccc(C)c(N=Nc2nc3ccccc3n2C)c1`: 100% (active) and 99.1%.
As for `COc1ccc2nc(C)c3cc(C)oc3c2c1`, the inhibition reads like this: under setting [1], 99.8% (active); under setting [2], 99.6%.
As for `O=C(COc1ccc(-c2ccccc2)cc1)OC1CCCCC1`, the inhibition was 26.1% (active) under setting [1] and 58.6% under setting [2].
For the compound `CCCCOC(=O)CSc1nc(N)c(C#N)c(-c2ccc(OC)cc2)c1C#N`, the inhibition under setting [1] is 4.48% (active) and the inhibition under setting [2] came to 30.9%.
`Cc1ccc(NC(=S)c2ccccn2)cc1`: the inhibition is 101% (active) under setting [1] and 101% under setting [2].
With `COc1ccc(CCNc2nc(-c3ccccn3)cs2)cc1OC`, the inhibition is, setting by setting: under setting [1], 89.5% (active); under setting [2], 78%.
The matching figures for `Cc1cc(C)cc(NC(=O)COc2cccc(C=O)c2)c1`: 4.11% (inactive) and 13.2%.
The matching figures for `O=S1(=O)C=C(Sc2nc3ccccc3s2)c2ccccc21`: 100% (active) and 99.8%.
On to `CCOC(=O)c1ccc2nc(C)cc(Nc3ccc(N4CCCCC4)cc3)c2c1`, for which the inhibition reads like this: under setting [1], 100% (active); under setting [2], 100%.
As for `CCN(CC)C(=S)NC(=O)c1ccc(Cl)cc1`, the inhibition is 0.912% (inactive) under setting [1] and 0.451% under setting [2].
The like results for `COC(=O)COc1cccc(NC(=O)c2ccc(Cl)cc2)c1` were, in that order, 50% (active) and 72.5%.
On to `O=C(Nc1ccc(N2CCN(Cc3ccccc3F)CC2)cc1)c1ccc([N+](=O)[O-])o1`, for which the inhibition was 100% (active) under setting [1] and 99.7% under setting [2].
As to `Cc1ccc2c(C)nc(Nc3nc(CSc4nc5ccccc5s4)cc(=O)[nH]3)nc2c1`, the inhibition under setting [1] is -4.65% (inactive) and the inhibition under setting [2] is -12.8%.
For `COC(=O)COc1ccc(NC(=O)COc2ccc(C(C)(C)C)cc2)cc1`, the inhibition was 98.8% (active) under setting [1] and 99.4% under setting [2].
As for `COc1cccc(N2CCN(Cc3nc(N)nc(Nc4ccc(C)c(Cl)c4)n3)CC2)c1`, the inhibition is 9.68% (inactive) under setting [1] and 23.6% under setting [2].
As to `CCOC(=O)CNC(=O)CSc1nc(-c2cccc(C)c2)ns1`, the inhibition is, setting by setting: under setting [1], 56.7% (active); under setting [2], 71.3%.
For the compound `CC1CCc2c(sc3ncn(C(C)C(=O)OCc4ccccc4)c(=O)c23)C1` (stereo unspecified), the inhibition runs as follows: under setting [1], 6.46% (inactive); under setting [2], 8.18%.
